Results from the supplement of paper PMC10849652.
Of roughly 8,800 targets only a part is listed; those with a hit were picked by preference. About 0.5% of all pairs of compound and target were hits.

Tests used:
Assay in all cases: log2 fold change, soluble protein after heating vs DMSO (PISA); higher = thermal stabilisation; K562 lysate, 10 uM; active = over 0.2 and 3.5 SD of the protein, either way, in both replicates (recomputed)
[1] = compound: CN1CC[C@H](c2c(O)cc(O)c3c(=O)cc(-c4ccccc4Cl)oc23)[C@H](O)C1 [alvocidib]
Outline: (§1)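 Values give the log-two fold change in thermal stability against solvent controls, from duplicates. Crude K562 extract at 1 mg/mL protein, made by dounce homogenisation in PBS pH 7.4 with 1 mM MgCl2, was treated with 10 μM compound for 30 min. After 3 min heating across 48°C-58°C, aliquots were pooled, adjusted to 0.5% NP-40 at 4°C and centrifuged at 21,000xg for 90 min. The supernatant was measured by TMTpro 16plex LC-MS/MS with channel sums equalised.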

[2] = compound: CN1CCc2c(c3ccccc3n2Cc2ccc(C(=O)NO)cc2)C1 [Tubastatin A]
Outline: as §1

[3] = compound: CNC(=O)C1=CC=CC=C1NC2=NC(=NC=C2Cl)NC3=C(C=C(C=C3)N4CCOCC4)OC
Outline: as §1

[4] = compound: COC(=O)N[C@@H](C)CNc1nccc(-c2cn(C(C)C)nc2-c2cc(Cl)cc(NS(C)(=O)=O)c2F)n1 [encorafenib]
Outline: as §1

[5] = compound: COC(=O)[C@H](CCSC)NC(=O)C1=C(C=C(C=C1)NC[C@H](CS)N)C2=CC=CC=C2
Outline: as §1

[6] = compound: COc1cc(Nc2ncc3c(n2)-c2ccc(Cl)cc2C(c2c(F)cccc2OC)=NC3)ccc1C(=O)O [alisertib]
Outline: as §1

[7] = compound: COc1cc2nc(-c3cc(F)ccc3O)nc(N[C@@H]3CNC[C@H]3C(C)(C)O)c2cc1OC
Outline: as §1

[8] = compound: COc1cc2ncnc(Nc3ccc(F)c(Cl)c3)c2cc1OCCCN1CCOCC1 [gefitinib]
Outline: as §1

[9] = compound: CNC(=O)c1ccc(Nc2ncc(C(F)(F)F)c(NCc3nccnc3N(C)S(C)(=O)=O)n2)cc1 [defactinib]
Outline: as §1

[10] = compound: CNc1nc(-c2ccc3c(N)n[nH]c3c2)cc(N2C[C@@H](C(=O)NC3CCCCC3)CC[C@H]2C)n1
Outline: as §1

Measured: log2 fold change

SLC41A1 (UniProt Q8IVJ1)
UniProt Q8IVJ1, sequence (Q8IVJ1 whole entry, looked up): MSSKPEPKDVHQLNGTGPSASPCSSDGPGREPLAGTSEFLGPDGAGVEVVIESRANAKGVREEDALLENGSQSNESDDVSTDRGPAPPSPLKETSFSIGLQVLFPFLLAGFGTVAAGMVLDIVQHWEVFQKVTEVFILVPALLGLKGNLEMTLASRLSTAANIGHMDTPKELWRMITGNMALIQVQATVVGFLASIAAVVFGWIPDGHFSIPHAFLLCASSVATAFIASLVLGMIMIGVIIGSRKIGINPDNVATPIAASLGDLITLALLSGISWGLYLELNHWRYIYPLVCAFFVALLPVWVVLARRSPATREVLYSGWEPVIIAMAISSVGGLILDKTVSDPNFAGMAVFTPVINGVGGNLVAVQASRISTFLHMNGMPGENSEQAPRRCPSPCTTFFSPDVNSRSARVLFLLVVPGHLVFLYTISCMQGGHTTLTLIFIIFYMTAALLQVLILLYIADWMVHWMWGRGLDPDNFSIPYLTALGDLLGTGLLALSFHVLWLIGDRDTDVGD
inactive: [1] -0.213 | [2] 0.055 | [3] 0.043 | [4] 0.071 | [5] -0.031 | [6] 0.024 | [7] 0.014 | [8] 0.153

STMN3 (UniProt Q9NZ72)
UniProt Q9NZ72, sequence (Q9NZ72 whole entry, looked up): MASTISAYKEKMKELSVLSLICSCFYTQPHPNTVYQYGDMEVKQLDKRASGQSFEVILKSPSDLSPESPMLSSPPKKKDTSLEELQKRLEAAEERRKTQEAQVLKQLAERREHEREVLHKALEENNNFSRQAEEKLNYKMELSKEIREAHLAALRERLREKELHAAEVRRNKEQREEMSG
inactive: [2] 0.009 | [3] 0.014 | [9] 0.023 | [10] 0.029 | [4] -0.015 | [5] -0.021 | [6] -0.082 | [7] -0.012 | [8] -0.041

TAOK2 isoform 2 (UniProt Q9UL54)
inactive: [6] -0.046 | [8] -0.202

SIN3B (UniProt O75182)
UniProt O75182, sequence (O75182 whole entry, looked up): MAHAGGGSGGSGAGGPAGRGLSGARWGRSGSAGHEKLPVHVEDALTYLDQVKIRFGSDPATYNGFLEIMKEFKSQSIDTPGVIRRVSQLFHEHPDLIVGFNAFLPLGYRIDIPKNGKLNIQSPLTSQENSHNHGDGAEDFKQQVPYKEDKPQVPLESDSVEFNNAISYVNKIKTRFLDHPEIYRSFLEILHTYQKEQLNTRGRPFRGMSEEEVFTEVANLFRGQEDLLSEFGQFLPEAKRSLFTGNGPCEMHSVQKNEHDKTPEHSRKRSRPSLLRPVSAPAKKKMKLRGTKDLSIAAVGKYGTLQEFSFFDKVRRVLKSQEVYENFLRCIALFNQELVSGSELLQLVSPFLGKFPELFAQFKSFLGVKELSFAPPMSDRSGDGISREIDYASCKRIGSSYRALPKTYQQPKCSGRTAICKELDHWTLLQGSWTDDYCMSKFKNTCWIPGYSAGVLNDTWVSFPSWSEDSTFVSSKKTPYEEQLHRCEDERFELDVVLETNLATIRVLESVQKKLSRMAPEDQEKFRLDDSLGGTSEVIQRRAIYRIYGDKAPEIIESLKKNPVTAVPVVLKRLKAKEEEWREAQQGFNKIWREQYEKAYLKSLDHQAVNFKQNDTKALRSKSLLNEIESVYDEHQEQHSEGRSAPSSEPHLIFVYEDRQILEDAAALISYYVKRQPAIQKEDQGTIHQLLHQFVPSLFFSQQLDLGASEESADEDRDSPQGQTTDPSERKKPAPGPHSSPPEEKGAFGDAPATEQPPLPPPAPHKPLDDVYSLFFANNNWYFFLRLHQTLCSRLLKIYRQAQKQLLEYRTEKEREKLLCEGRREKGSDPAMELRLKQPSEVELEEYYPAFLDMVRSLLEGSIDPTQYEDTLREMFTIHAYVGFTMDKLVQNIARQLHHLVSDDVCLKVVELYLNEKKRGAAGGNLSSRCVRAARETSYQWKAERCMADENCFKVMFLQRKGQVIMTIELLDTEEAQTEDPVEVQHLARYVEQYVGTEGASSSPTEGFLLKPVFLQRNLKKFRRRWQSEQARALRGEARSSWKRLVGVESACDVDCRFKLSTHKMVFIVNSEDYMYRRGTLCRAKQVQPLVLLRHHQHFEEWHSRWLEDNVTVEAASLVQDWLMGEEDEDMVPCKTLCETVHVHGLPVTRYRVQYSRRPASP
inactive: [1] -0.463 | [9] 0.185 | [4] 0.12 | [5] 0.272 | [6] -0.064 | [8] 0.793

SMPD2 (UniProt O60906)
UniProt O60906, sequence (O60906 whole entry, looked up): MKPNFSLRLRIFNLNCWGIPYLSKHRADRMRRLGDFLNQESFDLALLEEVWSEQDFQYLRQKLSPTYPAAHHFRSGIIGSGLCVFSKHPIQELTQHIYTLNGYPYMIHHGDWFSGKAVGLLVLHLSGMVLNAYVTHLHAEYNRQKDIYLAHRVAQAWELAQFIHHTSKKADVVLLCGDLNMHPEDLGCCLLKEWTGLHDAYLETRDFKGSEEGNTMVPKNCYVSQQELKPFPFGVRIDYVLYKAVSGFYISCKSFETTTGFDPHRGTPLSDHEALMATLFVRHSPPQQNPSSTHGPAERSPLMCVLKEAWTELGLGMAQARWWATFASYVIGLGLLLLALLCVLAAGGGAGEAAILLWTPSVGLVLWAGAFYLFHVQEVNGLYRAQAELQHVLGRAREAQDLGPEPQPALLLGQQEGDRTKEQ
inactive: [1] -0.043 | [2] 0.088 | [3] -0.787 | [10] -0.034 | [4] 0.09 | [5] -0.22 | [7] -0.074

SMIM1 (UniProt B2RUZ4)
UniProt B2RUZ4, sequence (B2RUZ4 whole entry, looked up): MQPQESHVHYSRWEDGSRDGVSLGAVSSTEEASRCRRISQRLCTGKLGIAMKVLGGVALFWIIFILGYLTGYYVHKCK
inactive: [1] -0.031 | [2] 0.123 | [3] 0.097 | [4] 0.226 | [5] -0.07 | [6] -0.149 | [7] 0.022 | [8] -0.279

SRC isoform 2 (UniProt P12931)
UniProt P12931, sequence (P12931 whole entry, looked up): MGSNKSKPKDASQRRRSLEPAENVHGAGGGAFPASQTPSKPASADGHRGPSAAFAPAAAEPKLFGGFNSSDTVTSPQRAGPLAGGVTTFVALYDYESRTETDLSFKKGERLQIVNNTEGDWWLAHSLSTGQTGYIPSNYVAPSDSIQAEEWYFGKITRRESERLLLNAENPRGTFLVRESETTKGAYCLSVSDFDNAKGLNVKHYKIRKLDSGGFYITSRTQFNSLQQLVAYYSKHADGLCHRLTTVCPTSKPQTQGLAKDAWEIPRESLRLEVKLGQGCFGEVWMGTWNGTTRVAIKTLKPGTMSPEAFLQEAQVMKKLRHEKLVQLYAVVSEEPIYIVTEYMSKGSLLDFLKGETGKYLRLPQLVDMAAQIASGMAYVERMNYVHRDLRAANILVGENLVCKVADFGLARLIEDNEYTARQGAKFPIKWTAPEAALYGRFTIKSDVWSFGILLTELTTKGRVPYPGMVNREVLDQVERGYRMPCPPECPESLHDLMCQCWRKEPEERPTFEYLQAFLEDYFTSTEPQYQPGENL
inactive: [1] -0.035 | [2] 0.133 | [3] 0.118 | [10] -0.031 | [4] -0.171 | [5] 0.399 | [7] 0

SLCO4A1 (UniProt Q96BD0)
UniProt Q96BD0, sequence (Q96BD0 whole entry, looked up): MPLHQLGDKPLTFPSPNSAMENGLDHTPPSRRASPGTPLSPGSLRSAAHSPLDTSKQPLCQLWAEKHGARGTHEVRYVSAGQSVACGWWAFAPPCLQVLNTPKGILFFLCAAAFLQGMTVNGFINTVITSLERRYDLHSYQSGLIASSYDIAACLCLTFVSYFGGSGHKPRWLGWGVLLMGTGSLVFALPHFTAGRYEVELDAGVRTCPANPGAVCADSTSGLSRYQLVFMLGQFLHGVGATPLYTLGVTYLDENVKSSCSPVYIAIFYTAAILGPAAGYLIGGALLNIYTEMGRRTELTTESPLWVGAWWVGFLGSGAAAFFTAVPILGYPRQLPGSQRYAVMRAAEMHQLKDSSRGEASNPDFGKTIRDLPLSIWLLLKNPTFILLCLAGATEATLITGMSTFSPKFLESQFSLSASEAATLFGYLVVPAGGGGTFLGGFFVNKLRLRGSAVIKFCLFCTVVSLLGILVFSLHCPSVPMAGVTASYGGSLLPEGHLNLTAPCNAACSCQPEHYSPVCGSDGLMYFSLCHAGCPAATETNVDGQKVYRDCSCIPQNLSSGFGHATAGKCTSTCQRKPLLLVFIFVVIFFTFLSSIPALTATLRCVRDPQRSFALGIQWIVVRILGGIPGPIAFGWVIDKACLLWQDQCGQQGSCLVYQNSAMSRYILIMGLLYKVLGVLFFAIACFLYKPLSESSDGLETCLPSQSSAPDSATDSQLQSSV
inactive: [1] -0.129 | [6] -0.041 | [8] -0.001

STK26 isoform 3 (UniProt Q9P289)
UniProt Q9P289, sequence (Q9P289 whole entry, looked up): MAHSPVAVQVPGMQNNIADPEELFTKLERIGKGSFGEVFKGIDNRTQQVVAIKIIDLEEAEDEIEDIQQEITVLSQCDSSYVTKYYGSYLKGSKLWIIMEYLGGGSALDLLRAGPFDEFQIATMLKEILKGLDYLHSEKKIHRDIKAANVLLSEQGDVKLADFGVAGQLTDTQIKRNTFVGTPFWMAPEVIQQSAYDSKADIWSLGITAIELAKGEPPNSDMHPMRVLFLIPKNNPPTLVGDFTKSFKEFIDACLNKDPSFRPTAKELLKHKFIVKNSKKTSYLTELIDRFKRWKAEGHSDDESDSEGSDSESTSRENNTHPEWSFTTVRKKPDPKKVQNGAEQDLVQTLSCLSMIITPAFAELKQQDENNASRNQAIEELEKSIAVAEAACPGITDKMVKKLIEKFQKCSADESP
inactive: [10] 0.058 | [4] 0.034 | [5] 0.001
